Bioassay records (PubChem BioAssay)
Shown are actives, neighbours in structure and some others; about 3.4% of the full set was active somewhere.
FBW7 activator = activators of human E3 ligase FBW7. normalized activity (activation), % at 26.1 µM. Q969H0. actives 0.13% (n = 650,000). AlphaScreen FBW7–phospho-cyclin E peptide binding, activator screen; in the data active = normalized activity above about 1.9%;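 also: purified mutant Fbw7 with reduced substrate affinity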
TEAD-YAP block = TEAD-YAP interaction inhibition; inhibition, % at 9.12 µM; HEK-TIYL cells, TEAD-Gal4/YAP UAS-luciferase luminescence; actives 1.4% (n = 640,000); in the data active = inhibition above about 32%
MITF inh = inhibitors of human MITF; actives 0.91% (n = 650,000); inhibition, % at 2.6 µM; O75030; AID 1259374; AlphaScreen MITF homodimerization, bead proximity signal; in the data active = inhibition above about 50%
Target sequence (O75030 whole entry, looked up): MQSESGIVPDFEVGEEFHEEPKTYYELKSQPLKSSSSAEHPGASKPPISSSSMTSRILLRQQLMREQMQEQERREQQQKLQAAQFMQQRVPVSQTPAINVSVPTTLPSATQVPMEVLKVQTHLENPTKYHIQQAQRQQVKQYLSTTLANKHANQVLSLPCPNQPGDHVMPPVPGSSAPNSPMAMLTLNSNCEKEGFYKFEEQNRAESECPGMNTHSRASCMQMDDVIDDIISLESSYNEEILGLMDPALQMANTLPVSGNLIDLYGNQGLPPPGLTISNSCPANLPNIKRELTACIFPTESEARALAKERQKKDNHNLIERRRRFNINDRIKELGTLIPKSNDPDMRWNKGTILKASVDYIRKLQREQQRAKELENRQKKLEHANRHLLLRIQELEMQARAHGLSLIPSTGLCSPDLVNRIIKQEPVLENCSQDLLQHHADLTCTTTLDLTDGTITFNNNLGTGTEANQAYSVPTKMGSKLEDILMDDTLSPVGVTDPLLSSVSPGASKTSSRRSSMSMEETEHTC
GPR151 activ = human GPR151 activation; activation, % at 11.2 µM; PathHunter beta-arrestin GPR151 cells, luminescence; actives 1% (n = 650,000); Q8TDV0; in the data active = activation above about 4.9%
MITF inh conf = confirmation of human MITF inhibitors; shares compounds with MITF inh; inhibition, % at 2.6 µM; actives 16% (n = 4,700); AlphaScreen MITF homodimerization, biotin/His-MITF beads;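 active = inhibition above a cutoff derived from the DMSO control wells, cut at about 28% in these data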;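 also: inhibitors lower the bead chemiluminescence by keeping MITF from dimerizing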
AS interf ctr = counter-screen: compounds optically interfering with AlphaScreen. shares compounds with MITF inh. LysRS AlphaScreen counterscreen, signal interference, triplicate. inhibition, % at 2.6 µM. actives 7.6% (n = 4,700);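 active = inhibition above a cutoff derived from the DMSO control wells, cut at about 30% in these data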
Of the large screens only hits and unclear results are named; the others gave an inactive call (follow-up assays come after a bar, where shown).

Fc1cccc(CN2CCN(C3CCCCC3)CC2)c1	MITF inh 72 | MITF inh conf inactive | AS interf ctr inactive
Cn1c(CN2CCN(Cc3ccccc3)CC2)nc(=O)c2ccccc21	MITF inh 71 | MITF inh conf inactive | AS interf ctr inactive
Cc1ccccc1CN1CCN(C2CCCC2)CC1	MITF inh 57 | MITF inh conf inactive | AS interf ctr inactive
COc1ccc(CN2CCN(Cc3cccc([N+](=O)[O-])c3)CC2)cc1OCc1ccccc1	MITF inh 69 | MITF inh conf inactive | AS interf ctr inactive
CN1CCN(Cc2ccc(-c3ccccc3)cc2)CC1	MITF inh 61 | MITF inh conf inactive | AS interf ctr inactive
COc1ccc(Br)cc1C(=O)N/N=C/c1ccccc1F	MITF inh 67 | MITF inh conf inactive | AS interf ctr inactive
CN(CC(=O)Nc1c2c(nc3ccccc13)CCC2)Cc1ccccc1	MITF inh 71 | MITF inh conf inactive | AS interf ctr inactive
O=[N+]([O-])c1cccc(CN2CCCCCCC2)c1	none
CC1=CC2=NC(C(F)(F)F)(C(F)(F)F)NC(=O)N2C=C1	none
O=C(C1=C(O)C(=O)N(CCCN2CCOCC2)C1c1ccco1)c1ccco1 (configuration not stated)	none
Cc1ccc(Cl)cc1NC(=O)CC(NCc1ccccn1)C(=O)O (configuration not stated)	MITF inh 101 | MITF inh conf 87 | AS interf ctr 100
CCc1cc(OCCCNCCN2CCOCC2)ccc1Cl	none
CCc1nc(SCC(=O)c2ccc(OC)cc2)n[nH]1	MITF inh 51 | MITF inh conf inactive | AS interf ctr inactive
CCCNc1nc(Nc2ncccn2)nc2c1ncn2-c1ccsc1	none
CCN1CCN(CCOc2ccc(OCc3ccccc3)cc2)CC1	MITF inh 69 | MITF inh conf inactive | AS interf ctr inactive
CCc1ccc(CN2CCN(Cc3ccc(OC)c(OCc4ccccc4)c3)CC2)cc1	MITF inh 74 | MITF inh conf inactive | AS interf ctr inactive
CCOC(=O)C(=O)Cc1ccc2ccccc2n1	MITF inh 53 | MITF inh conf inactive | AS interf ctr inactive
O=C(CN1CCN(Cc2ccccc2)CC1)Nc1c2c(nc3c1CCC3)CCCC2	MITF inh 67 | MITF inh conf inactive | AS interf ctr inactive
CCOc1cc(CN2CCN(CC3CC=CCC3)CC2)ccc1OC (configuration not stated)	MITF inh 70 | MITF inh conf inactive | AS interf ctr inactive
CC(=O)c1ccc(NC(=O)COC(=O)c2[nH]c(C)c(C(C)=O)c2C)cc1	none
CN(C)CCNc1ncnc2sccc12	MITF inh 86.0 | MITF inh conf inactive | AS interf ctr inactive
COc1ccc(C(=O)Nc2cc(-n3c(C)nc4ccccc4c3=O)ccc2Cl)cc1OC	none
CNC(=S)NNC(=O)C(=O)NNC(=S)NC	MITF inh 79.1 | MITF inh conf inactive | AS interf ctr 74.1
O=C(Nc1ccc(-c2nc3ccccc3o2)cc1)C1CCN(Cc2ccccn2)CC1	none
NS(=O)(=O)c1ccc(N/N=C/c2ccccc2Br)c([N+](=O)[O-])c1	none
O=C(CCCC(=O)OCC(=O)c1ccccc1)Nc1ccccc1	none
CCOc1ccc(OCC)c(S(=O)(=O)NCc2cccnc2)c1	MITF inh 56.5 | MITF inh conf inactive | AS interf ctr inactive
Cc1csc(NC(=O)C2CCCN(S(=O)(=O)c3cccc4nsnc34)C2)n1 (configuration not stated)	none
O=C1CCCN1c1ccc(NS(=O)(=O)c2ccc(F)cc2)cc1	none
CN1CCC(N(C)Cc2c(F)cccc2Cl)CC1	MITF inh 53 | MITF inh conf inactive | AS interf ctr inactive
CN(C)CCOc1ccc(-c2cccc(C(F)(F)F)c2)cn1	none
COc1cc(OC)c(NC(=O)CCCn2c3ccccc3c(=O)c3ccccc32)cc1Cl	none
CCOC(=O)c1cc(-c2ccc(OC)cc2)nc2ccccc12	none
Cn1cccc1CN1CCN(Cc2ccncc2)CC1	MITF inh 64 | MITF inh conf inactive | AS interf ctr inactive
CCOc1ccc(-n2c(=S)sc3c(=O)n(-c4ccc(C)cc4)c(SCc4ccccc4C)nc32)cc1	none
Cc1cccc(C(=O)Nc2ccc(N)cc2)c1	none
